Laboratory results: PubChem BioAssay AID1224852 (National Center for Advancing Translational Sciences (NCATS), 2016)
Records with an inconclusive call do not appear. Unmarked numbers belong to inactive results. Calls come from the whole dose curve; as a rule, active = well fitted curve in the direction sought with a large enough effect (not every such curve was filed as active); inconclusive = small, poorly fitted or top-dose-only effect, or effect the other way, or another doubt; inactive = no such curve, though single readings can be large or run the other way.

assay: Cell viability assay for measurement of the protective activity of small molecules against cell death caused by Zika virus infection in human neural progenitor cells (hNPCs); conditions: hNPC ZIKV-induced death protection, ATP luminescence, 72 h; series mostly up to 46.1 µM; protection, negative = more death: at the top concentration;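 note: 0% = ZIKV-infected cells without compound and 100% = uninfected cells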
Summary of the method: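 Luminescent ATP content after 72 h ZIKV infection (2 FFU/cell) of hNPCs, compounds added 1 h before virus. Protection expressed as percent inhibition of the infection-induced drop in cell viability.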

Row | SMILES | protection, negative = more death
1 | Cc1ccc(O)c(N=Nc2ccccc2)n1 | -70.1%
2 | O=C1NC(=O)C(=Cc2ccc(-c3ccc(F)cc3)o2)S1 | -16.4%
3 | COc1cccc(-c2ccc(NC(=O)C3=C(C(=O)O)CCC3)c(F)c2)c1 | -16.9%
4 | CCOC1OC(=O)C[C@H]1NC(=O)[C@@H]1CCCN1C(=O)[C@@H](NC(=O)c1ccc(N)c(Cl)c1)C(C)(C)C (stereo not given in full) | 3.69%
5 | O=C(O)CCC(=O)c1ccc(-c2ccccc2)cc1 | 0.919%
6 | O=C1C[C@@H](c2ccc(O)cc2)Oc2cc(O)cc(O)c21 | -22.1%
7 | Cc1ccc(C(=O)c2ccc(CC(=O)O)n2C)cc1 | -31.2%
8 | COc1cccc(-c2cc(=O)c3ccccc3o2)c1N | -47.7%
9 | C[C@@H](N)c1ccc(C(=O)Nc2ccnc3[nH]ccc23)cc1 | -39.7%
10 | CC(=O)Oc1cccc2c1C(=O)c1c(OC(C)=O)cc(C(=O)O)cc1C2=O | -25.4%
11 | CCCS(=O)c1ccc2nc(NC(=O)OC)[nH]c2c1 (stereo not given) | -43.9%
12 | CCN1/C(=C/C=C/c2sc3ccccc3[n+]2CC)Sc2ccccc21 | -80.2% [at 23.8 µM]
13 | CC(C(=O)O)c1ccc(C(=O)c2cccs2)cc1 (stereo not given) | 2.89%
14 | O=c1cc(-c2ccccc2)oc2cc(O)cc(O)c12 | -30.1%
15 | CCC(C(=O)O)c1ccc(N2Cc3ccccc3C2=O)cc1 (stereo not given) | -9.9%
16 | COc1ccc(/C=C/C(=O)Nc2ccccc2C(=O)O)cc1OC | -34.7%
17 | O=C(c1ccccc1)c1ccc2n1CCC2C(=O)O (stereo not given) | -6.75%
18 | O=C(/C=C/c1ccc(O)cc1)c1ccc(O)cc1O | -43.6%
19 | O=C(Nc1ccc([N+](=O)[O-])cc1Cl)c1cc(Cl)ccc1O | -78.3%
20 | COc1cccc2c1C(=O)c1c(O)c3c(c(O)c1C2=O)C[C@@](O)(C(=O)CO)C[C@@H]3O[C@H]1C[C@H](N)[C@H](O[C@@H]2CCCCO2)[C@H](C)O1 | -84.3%
